Experimental data as given in PubChem BioAssay (NCATS).
Inconclusive results are not listed. A call without a number means that no potency is given here. Calls of active or inactive are those of the source. Calls follow the shape of the dose curve; as a rule, active = well fitted cell-killing curve with a large enough effect; inconclusive = small, poorly fitted or top-dose-only effect; inactive = flat fitted curve, though single readings scatter.

experiment: Cell Viability - LYMP2-013 (AID 970); conditions: LYMP2-013 lymphoblastoid cells viability; series mostly up to 92.2 µM;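 also: cells exposed to compound for 24 h at 37 °C; nearly all actives have a fitted effect of over 55% in size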
Excerpt: NIH Chemical Genomics Center [NCGC]
NIH Molecular Libraries Screening Centers Network [MLSCN]
National Institutes of Environmental Health Sciences [NIEHS]
National Toxicology Program [NTP]
We have developed a 1536-well cell-based assay for quantitative high throughput screening (qHTS) against a number of cell lines to determine in vitro cytotoxicity of small molecules. This particular assay uses a human lymphoblastoid cell line (LYMP2-013) purchased from Coriell Institute for Medical Research.
NCGC Assay Protocol Summary:
The CellTiter-Glo luminescent cell viability assay (Promega) is a homogeneous method to measure the number of viable cells in culture. The end point readout of this assay is based on quantitation of intracellular ATP, an indicator of metabolic activity, using the luciferase reaction. Luciferase catalyzes the oxidation of beetle Luciferin to oxyluciferin and light in the presence of ATP. The luminescent signal is proportional to amount of ATP present.
Using the CellTiter-Glo luminescent cell viability assay, the amount of cellular ATP was measured in the lymphoblastoid cell line with complete culture medium following compound treatment for 24 hours. The assay was performed in opaque white Kalypsys 1536-well plates. In the screen, tetraoctylammonium bromide was used as positive control. Library compounds were measured for their ability to cause acute toxicity in the cell line, as reflected by a decrease in intracellular ATP levels, in a concentration-dependent manner. […] AC50 values were determined from concentration-response data modeled with the standard Hill equation.
qHTS protocol for CellTiter Glo lymphoblastoid cellular assay
[Step] [Parameter] [Value] [Description]
1. Reagent; 5 uL; 2500 lymphoblastoid cells/well
2. Time; 5 hr; 37 C incubation
4. Controls; 23 nL; Tetraoctylammonium bromide 6.4pM to 92 uM
5. Time; 24 hr; 37 C incubation
6. Reagent; 5 uL; CellTiter Glo reagent
7. Time; 30 min; Room Temperature
8. Detection; Luminescence; Viewlux plate reader
Keywords: cell viability, cytotoxicity, lymphoblastoid cell line, luminescence, NTPHTS, NTPHTS_NCGC, NIEHS, DSSTox, MLSMR, MLSCN, NIH Roadmap, qHTS, NCGC
Potency is read from the fitted curve at half-maximal effect.

| Structure (SMILES) | Potency |
| --- | --- |
| CC(C)CON=O | inactive |
| Nc1ccc(-c2ccc(N)cc2)cc1 | inactive |
| Clc1cc(Cl)c(Cl)c(Cl)c1 | inactive |
| OCCOCCO | inactive |
| CCOC(=O)C1OC1(C)c1ccccc1 (stereo not given) | inactive |
| C=C(Cl)CCl | inactive |
| CC(Cl)CCl (stereo not given) | inactive |
| COC(=O)c1ccccc1N | inactive |
| Nc1cc(Cl)cc(Cl)c1 | inactive |
| CN(C)C(=O)Nc1ccc(Cl)cc1 | inactive |
| Nc1ccc2ccccc2c1 | inactive |
| CCOP(=O)(OCC)OCC | inactive |
| O=[N+]([O-])c1ccc(O)c([N+](=O)[O-])c1 | inactive |
| CC(C)(OOC(C)(C)c1ccccc1)c1ccccc1 | inactive |
| C(CCOCC1CO1)COCC1CO1 (stereo not given) | inactive |
| ClCc1ccccc1 | inactive |
| CCN(N=O)C(N)=O | inactive |
| C=COC(C)=O | inactive |
| Clc1ccc(C(c2ccccc2Cl)C(Cl)(Cl)Cl)cc1 (stereo not given) | inactive |
| N#CCBr | inactive |

| Structure (SMILES) | Potency |
| --- | --- |
| O=Cc1ccc(Cl)cc1Cl | inactive |
| Nc1c(Br)cc([N+](=O)[O-])cc1[N+](=O)[O-] | inactive |
| Nc1ccc(Cl)c(Cl)c1 | inactive |
| ClCCOCOCCCl | inactive |
| Cc1ccc(N=C=O)cc1N=C=O | inactive |
| C=CCCC#N | inactive |
| Cc1ccc(OP(=O)(Oc2ccc(C)cc2)Oc2ccc(C)cc2)cc1 | inactive |
| O=[N+]([O-])c1cccc2c([N+](=O)[O-])cccc12 | inactive |
| Cc1cc(C)cc(OP(=O)(Oc2cc(C)cc(C)c2)Oc2cc(C)cc(C)c2)c1 | inactive |
| O=C(O)C(Br)Br | inactive |
| C=CCc1cc(OC)c2c(c1)OCO2 | inactive |
| S=C1NCCN1 | inactive |
| NC1CCC(CC2CCC(N)CC2)CC1 (stereo not given) | inactive |
| CN=C=O | inactive |
| Cc1cc(-c2cc(C)c(N)c(C)c2)cc(C)c1N | inactive |
| O=C(Cl)OCc1ccccc1 | inactive |
| Cc1ccc(N)c(N)c1 | 39.8 µM (active) |
| O=[N+]([O-])c1cc(Cl)c(Cl)cc1Cl | inactive |
| CC1CC(=O)O1 (stereo not given) | inactive |
| BrCCc1ccccc1 | inactive |
